Consider 30 compounds from PubChem BioAssay AID1851 (National Center for Advancing Translational Sciences (NCATS), 2009).

Screen size: about 16,000 compounds; about 5,100 (32%) were called active. Roughly 25% stayed inconclusive and do not appear here. Some of the results follow. A number with no mark means an inactive call. Calls follow the shape of the dose curve; as a rule, active = well fitted curve in the direction sought with a large enough effect; inconclusive = small, poorly fitted or top-dose-only effect, or effect the other way; inactive = no such curve, though single readings can be large or run the other way.
% is scaled to controls: 0 for no effect and ±100 for the full control effect.

For the assay, the target named is Cytochrome P450 3A4 (Homo sapiens) (UniProt P08684). The experiment in a line: Cytochrome panel assay with activity outcomes. As to conditions: recombinant CYP, pro-luciferin dealkylation, luminescence, p450-cyp3a4; series mostly up to 57.1 µM; activity, negative = inhibition: at the top concentration.
Chain of Cytochrome P450 3A4 (Homo sapiens) (P08684 whole entry, looked up): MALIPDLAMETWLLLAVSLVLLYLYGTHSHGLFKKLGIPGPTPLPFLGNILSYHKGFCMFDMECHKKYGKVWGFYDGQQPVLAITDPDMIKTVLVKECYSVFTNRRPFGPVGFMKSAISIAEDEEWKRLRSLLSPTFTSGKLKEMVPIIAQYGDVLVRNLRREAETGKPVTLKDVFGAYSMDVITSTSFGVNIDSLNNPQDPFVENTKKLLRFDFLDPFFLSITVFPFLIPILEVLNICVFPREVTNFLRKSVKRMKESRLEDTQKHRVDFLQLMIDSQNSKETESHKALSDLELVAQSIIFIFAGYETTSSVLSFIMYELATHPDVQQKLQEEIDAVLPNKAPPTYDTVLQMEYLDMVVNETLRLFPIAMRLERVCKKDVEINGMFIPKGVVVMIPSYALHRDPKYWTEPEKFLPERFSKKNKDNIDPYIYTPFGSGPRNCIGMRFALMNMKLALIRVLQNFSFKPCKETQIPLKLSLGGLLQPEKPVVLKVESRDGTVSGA
With `CS(=O)(=O)N1CCN(c2ccc(C(=O)NC3C4CC5CC(C4)CC3C5)cc2[N+](=O)[O-])CC1` (stereo not given), the “activity, negative = inhibition” value is -25.7%.
Still for that read-out and setting: with `CC(C)(S)[C@H](N)C(=O)O` the figure was -0.648% [at 11.4 µM]; with `CCOC(=O)c1ccc(NC(=O)C2CCCO2)cc1` (stereo not given), -7.73% [at 11.4 µM]; with `O=C1COC(c2ccccc2O)=NN1CCCN1CCCC1`, -10.8% [at 11.4 µM].
As a reminder, the AC50 is the midpoint of the concentration-response curve, whichever way the signal moves. For the compound `CCOc1ccc(/C(O)=C2/C(=O)C(=O)N(CCCn3ccnc3)C2c2cccs2)cc1Cl` (stereo not given), the AC50 is 0.282 µM (active).
`Cc1cc2nc3[nH]c4c(Cl)cc(Cl)cc4c3nc2cc1C`: the activity, negative = inhibition is -18.7% [at 11.4 µM].
Take `CN1CCN(c2ccnc(-c3cccc(NS(C)(=O)=O)c3)n2)CC1`: the half-maximal activity concentration (AC50) was 25.1 µM (active).
Same read-out and setting: then `COc1ncc2nc(-c3cn(C)c4ccccc34)c(=O)n(Cc3ccc(F)cc3)c2n1`, with 6.31 µM (active).
Regarding `COc1ccc(/C=N/NC(=O)CCCC(=O)NC2CCCCC2)cc1`, the AC50 is 12.6 µM (active).
Still for that read-out and setting: with `CC(C)CN(CC(C)C)S(=O)(=O)N1CCC(C(=O)NCc2ccc(F)cc2)CC1` the figure was 15.8 µM (active).
As to `Cc1ccc(Cc2cnc(NC(=O)c3cccs3)s2)cc1`, the AC50 is 7.94 µM (active).
Regarding `COC(=O)c1sccc1NC(=O)c1cc(-c2cc(C)ccc2C)nc2ccccc12`, the half-maximal activity concentration (AC50) was 4.47 µM (active).
Consider `Cc1cccc(NC(=S)NNC(=O)CC(C)O)c1C` (stereo not given), for which the “activity, negative = inhibition” value was -9.46%.
In the case of `CCN(CC)CCCNC(=O)C1CCC(=O)N(c2ccc(OC)cc2)C1c1ccc(F)cc1` (stereo not given), the AC50 was 15.8 µM (active).
Same read-out and setting: then `O=C(CCN1C(=O)c2ccccc2C1=O)NC(=S)Nc1cccc(Cl)c1`, with 15.8 µM (active).
As to `Cc1ccc(NC(=O)CCC(=O)NNC(=O)c2ccco2)cc1C`, the activity, negative = inhibition was -4.43% [at 2.29 µM].
The same measure, in the same setting: with `CN(Cc1ccco1)c1ccnc(-c2ccccc2C(F)(F)F)n1` the figure was -0.303%.
Take `Cc1cccc(N2CCN(CC(=O)Nc3ccc(-n4cnnn4)cc3)CC2)c1C`: the “activity, negative = inhibition” value was -1.5%.
The same measure, in the same setting: then `CC(=O)NCCNc1ncnc2ccc(-c3ccc(C(=O)N(C)C)cc3)cc12`, with -20%; and `CCn1c(C)nc2cc(S(=O)(=O)C(F)F)ccc21`, with 9.09% [at 11.4 µM]; and `CO[C@@H]1COC(=O)[C@H]2CCCN2C(=O)[C@@H](C)COC(=O)C/C=C\[C@H]1C`, with -15.8% [at 11.4 µM].
Same read-out and setting: with `CN(C)C(=O)/N=N\C(=O)N(C)C` the figure was -6.3%.
With `Cc1ccc(C(=O)N2CCN(c3cc(=O)[nH]nc3-c3ccccc3)CC2)cc1`, the “activity, negative = inhibition” value is 6.24%.
For the compound `CC(=O)N1c2ccc(S(=O)(=O)CCC(=O)O)cc2CC1C` (stereo not given), the “activity, negative = inhibition” value was -7.01%.
As for `c1ccc(CNc2nc(-c3ccoc3)nc3ccccc23)cc1`, the AC50 is 12.6 µM (active).
Same read-out and setting: then `CCS(=O)(=O)N1CCC[C@H]2CN3CCc4cc(OC)ccc4[C@@H]3C[C@@H]21`, with 5.01 µM (active); and `CCn1c(COc2ccc(OC)cc2)nc2ccccc21`, with 1.26 µM (active).
Regarding `COc1ccccc1-c1nnc(NC(C)=O)s1`, the “activity, negative = inhibition” value was -18.1%.
The same measure, in the same setting: then `Cn1c(=O)c2c(ncn2CN2CCN(Cn3cnc4c3c(=O)n(C)c(=O)n4C)CC2)n(C)c1=O`, with 3.42% [at 11.4 µM].
As to `O=C(CON1C(=O)c2ccccc2C1=O)c1ccccc1`, the activity, negative = inhibition is -17.5% [at 11.4 µM].
